RORgamma inh = inhibitors of mouse ROR gamma transcriptional activity. P51450. Drosophila S2 Gal4-RORgamma UAS-luciferase reporter, 20 h. Potency, µM (titrated, usually from 53.6 µM), for inactives: top-dose activity change, negative = inhibition, usual class: inhibitors. actives 5.4% (n = 310,000); further: nearly all actives have a fitted effect of over 60% in size
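Using a luciferase readout, inhibitors were identified by reduced reporter activity in Drosophila cells coexpressing a copper-inducible Gal4–ROR gamma fusion and UAS-driven Photinus luciferase, incubated 20 hr after 700 uM copper sulfate.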
TDP1 cell noCPT = qHTS for Inhibitors of human tyrosyl-DNA phosphodiesterase 1 (TDP1): qHTS in cells in absence of CPT; DT40 Tdp1-/- hTDP1 cells, no CPT, ATP luminescence, 48 h; Potency, µM (titrated, usually from 46.2 µM), for inactives: top-dose activity change, negative = growth inhibition, most hits filed as inhibitors; actives 15% (n = 420,000); further: nearly all actives have a fitted effect of over 55% in size
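Stably hTDP1-transfected Tdp1-null chicken DT40 cells were treated with library compounds minus camptothecin and grown for at least 48 hr at 37 °C, after which cellular ATP was quantified by luminescence.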
12-LOX inh = ALOX12 (human) lipoxygenase inhibition; P18054; purified 12hLO, xylenol orange hydroperoxide absorbance; Potency, µM (top dose mostly 108 µM), without a hit: at the highest dose activity change, negative = inhibition, most hits filed as inhibitors; actives 1.1% (n = 580,000)
Target sequence (P18054 whole entry, looked up): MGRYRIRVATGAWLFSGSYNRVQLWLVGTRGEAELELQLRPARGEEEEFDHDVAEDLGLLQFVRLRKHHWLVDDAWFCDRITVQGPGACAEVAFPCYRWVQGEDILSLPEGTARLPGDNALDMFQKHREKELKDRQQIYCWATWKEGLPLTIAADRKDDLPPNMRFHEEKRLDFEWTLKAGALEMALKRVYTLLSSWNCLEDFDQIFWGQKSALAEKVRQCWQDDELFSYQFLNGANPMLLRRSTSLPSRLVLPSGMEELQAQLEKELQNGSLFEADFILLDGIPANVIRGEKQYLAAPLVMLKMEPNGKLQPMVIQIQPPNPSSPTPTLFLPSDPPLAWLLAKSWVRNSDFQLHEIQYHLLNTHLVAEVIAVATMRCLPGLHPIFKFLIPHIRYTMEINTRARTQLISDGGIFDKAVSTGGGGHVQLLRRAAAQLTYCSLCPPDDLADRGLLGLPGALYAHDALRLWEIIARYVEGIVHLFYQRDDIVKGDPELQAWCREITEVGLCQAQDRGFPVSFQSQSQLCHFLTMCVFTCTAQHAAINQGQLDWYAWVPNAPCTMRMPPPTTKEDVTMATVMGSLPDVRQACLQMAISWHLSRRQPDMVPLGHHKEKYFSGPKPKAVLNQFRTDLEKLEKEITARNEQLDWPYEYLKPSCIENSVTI
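Purified human 12hLO (150 nM final) in 25 mM Hepes, 0.01% Triton X-100, pH 7.0 was preincubated 15 min at room temperature with compound. Then 40 uM arachidonic acid was added, 30 min. Hydroperoxide was read by Fe-XO absorbance ratio 573/405 nm.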
Gal4-VP16 FLuc = counter-screen for ROR gamma inhibitors: Gal4-VP16 reporter; Drosophila S2 Gal4-VP16 UAS-luciferase, luminescence, 20 h; Potency, µM (top dose mostly 53.6 µM), inactives show top-dose activity, negative = inhibition, most hits filed as inhibitors; actives 3.5% (n = 310,000);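 further: Gal4-VP16 expression switched on by copper sulfate through the metallothionein promoter; nearly all actives have a fitted effect of over 50% in size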
DT40 TDP1 CPT = growth inhibition of DT40 Tdp1-/-;hTDP1 cells with camptothecin (screen for TDP1 inhibitors) | chicken DT40 Tdp1-/-;hTDP1 cells + 20 nM CPT, ATP luminescence, 48 h | Potency, µM (titrated, usually from 46.2 µM), for inactives: at the top dose activity change, negative = growth inhibition, usual class: inhibitors | actives 12% (n = 420,000) | AID 686979; further: nearly all actives have a fitted effect of over 55% in size
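Chicken DT40 Tdp1-/- cells complemented with human TDP1, 400 cells/well, exposed to compounds plus 20 nM camptothecin for at least 48 h at 37 C; viability read as ATP content by CellTiter-Glo luminescence.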
ELG1 repair inh = inhibitors of ELG1-dependent DNA repair in HEK293T cells. HEK293T ELG1-luciferase reporter, luminescence, 16 h; DNA damage induced by 5-fluorouridine. Potency, µM (doses to about 46.1 µM), for the others: at the top dose activity change, negative = inhibition, hits mostly inhibitors. actives 2.3% (n = 330,000); further: nearly all actives have a fitted effect of over 55% in size
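Luminescence from the luciferase reporter, measured 30 min after ONE-Glo reagent at room temperature, was the read-out. Beforehand, 2,000 cells per well were exposed for 16 hr at 37 °C to 5-fluorouridine together with compound or vehicle.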
An asterisk follows results filed as active; ? = inconclusive; . = not tested or not shown; ! = not confirmed by another sample; [ ] = remark or other dose. In the library only some 15% were active in any assay of this set; here they are far more common. The call rests on the fitted dose curve; in most records, active means well fitted curve in the direction sought with a large enough effect; inconclusive means small, poorly fitted or top-dose-only effect, or another doubt; inactive means no such curve, though single readings can be large; an effect the other way counts as inactive or inconclusive. On the % scale 0 is the no-effect control and ±100 the full control effect; potency means the concentration at half of the fitted maximal effect.

SMILES | RORgamma inh | TDP1 cell noCPT | 12-LOX inh | Gal4-VP16 FLuc | DT40 TDP1 CPT | ELG1 repair inh
COC(=O)c1ccc2nc(-c3ccc(F)cc3)c(Cc3ccsc3)n2c1 | . | 18.4µM* | 7.08µM* | . | ? | .
COc1cc(C(=O)OCC(=O)c2cc(C)n(C)c2C)cc(OC)c1OC | -0.8% | 16.4µM* | 0.0% | -3.5% | 25.9µM* | ?
N#Cc1c(NC(=O)c2cc(C3CC3)on2)sc2c1CCC2 | 3.7% | 11.6µM* | ? | 9.7% | 10.3µM* | 12.4%
CC(CNC(=O)CCn1c(=O)c2cccn2c2ccc(F)cc21)c1ccccc1 (centres undefined) | 1.2% | ? | ? | -16.8% | 13µM*! | 6.6%
O=C(c1cccc(F)c1)N1CCC2(CC1)CN(c1cccc(-c3ccccc3)c1)C2 | 71.2% | 16.4µM* | -4.4%[57.4 µM] | ? | ? | .
O=C(N/N=C/c1ccc([N+](=O)[O-])cc1)c1ccccc1OCc1ccccc1 | 10.7% | ? | 5.5% | -8.1% | -15.4% | ?
O=C(O)C1CC2(CCN(C(=O)c3ccccc3N3CCCC3)CC2)CN1 (centres undefined) | . | . | 58.5% | . | . | .
O=C(NCCc1noc(C2CC2)n1)C1CCCC1 | . | . | -1.4% | . | . | .
O=[N+]([O-])c1ccc2nc(-c3ccc(Cl)cc3)[nH]c2c1 | 16.0% | 16.4µM* | 20µM* | ? | ? | ?
CCN(C[C@H]1N[C@@](Cc2ccccc2)(C(=O)OC)[C@H]2C(=O)N(Cc3ccccc3)C(=O)[C@@H]12)S(=O)(=O)c1ccccc1 | . | 23.1µM* | 136.4% | . | ? | -8.1%
CC(=O)Nc1ccc(C(=O)Nc2ccc(S(=O)(=O)N3CCOCC3)cc2)cc1 | 19.9% | 8.7% | -1.9% | 3.1% | -2.6% | ?
CCCn1c(SCC(=O)Nc2ccccc2-c2ccccc2)nnc1-c1ccoc1C | 39.5% | 10.3µM* | 0.0% | -1.2% | 16.4µM* | ?
O=C(NC1CCCCC1)c1cccnc1Cl | . | . | 15.8% | . | . | .
Cc1cccc(Cn2c(=O)c3c(nc(-n4nc(C)cc4C)n3CC(C)C)n(C)c2=O)c1 | . | . | 7.2% | . | . | .
COc1ccccc1C(CCNCc1ccccc1)c1ccc(OC(C)C)cc1 (centres undefined) | ? | 20.6µM* | ? | -19.2% | 16.4µM* | ?
CCCNC(=O)c1ccc(S(=O)(=O)c2ccc(OC)cc2)c([N+](=O)[O-])c1 | -1.6% | 4.11µM* | -22.4% | -17.9% | 5.17µM* | ?
COc1cc2[nH]c(=S)n(Cc3cccs3)c(=O)c2cc1OC | ? | ? | 3.5% | -14.5% | ? | -1.5%
C=CCC[C@@H](Cc1ccc(F)cc1)C(=O)OC[C@H](C)NC(=O)[C@H](CC=C)CC(=O)N(CCO)Cc1ccccc1 | . | ? | 1.0% | . | 18.4µM* | 25.9µM*
CC(=O)Nc1ccc(NC(=O)CSc2nnc(NC(=O)c3ccc(Br)o3)s2)cc1 | 3.16µM* | -22.3% | 0.0% | 11.2µM* | -17.6% | 4.1%
Cc1ccc2nc(CO[C@H]3CN(C(=O)c4ccccc4)C[C@H]3F)[nH]c2c1 | . | . | -4.8%[176 µM] | . | . | .
CC1Cc2nc(SCC(=O)N3CCc4ccccc43)n(C)c(=O)c2S1 (centres undefined) | 44.7% | 23.1µM* | -12.6% | 7.4% | ? | -23.3%
Cc1ccc(C2(c3noc(CN(C)Cc4ccccn4)n3)CCCC2)cc1 | 15.8µM* | 16.4µM* | 3.5% | -0.9% | ? | -12.1%
CCc1nc2ccccc2c(NC(=O)CN(C)C)c1C | . | . | -3.4% | . | . | .
CC1CCN(C(=O)CCc2nnc3ccc(NCc4ccc5c(c4)OCO5)nn23)CC1 | . | . | 8.0% | . | . | .
NC(=O)CC(c1ccccc1)c1ccc2c(c1)OCO2 (centres undefined) | -5.6% | 6.0% | 13.6% | -2.3% | -1.3% | 11.9%
SMILES | RORgamma inh | TDP1 cell noCPT | 12-LOX inh | Gal4-VP16 FLuc | DT40 TDP1 CPT | ELG1 repair inh
O=C(N[C@@H]1CN(c2ncccn2)C[C@H]1CO)c1ccc2c(c1)OCO2 | . | . | 1.3% | . | . | .
COc1cc(C2CC(=O)Nc3c2c(=O)nc(SC)n3C)cc(OC)c1OC (centres undefined) | . | . | -14.4% | . | . | .
Cc1occc1C(=O)N1CCC2(CCCN(Cc3ccc(F)c(F)c3)C2)C1 (centres undefined) | -0.9% | 16.4µM* | 0.6% | 4.0% | 14.6µM* | 17.6%
CN(C)C[C@@H]1CN(c2ccncn2)C[C@H]1NC(=O)c1cnco1 | . | . | -4.0% | . | . | .
S=C(Nc1ccccc1Cl)N(Cc1cccnc1)Cc1ccco1 | -16.9% | -12.7% | 0.0% | 7.9% | 2.6% | -20.9%
Cc1ccc(NC(=O)c2ccc3c(c2)CCN3S(C)(=O)=O)cc1 | . | -12.0% | 7.4% | . | ? | .
COc1ccc(OC)c(-c2cc(C(=O)Nc3c(C)nn(Cc4ccc(Cl)cc4)c3C)no2)c1 | ? | 20.6µM* | ? | -27.4% | ? | ?
CCOC(=O)c1oc2ccc(/C=N/O)c(Cl)c2c1C | 0.562µM* | -2.4% | -12.2% | 3.16µM* | 6.8% | ?
Nc1cc2ccncc2c2ccccc12 | -41.7% | 10.3µM* | 0.0% | -23.0% | ? | 1.83µM*
CCNC(=O)c1ccc(CSc2nc3ccncc3n2Cc2ccc(F)cc2)cc1 | . | ? | -17.0% | . | ? | .
CC1(C)Cc2ccccc2-c2nnc(SCC(=O)Nc3ccc4c(c3)OCO4)n21 | 18.6% | ? | -5.0% | -2.7% | 16.4µM* | 13.7%
O=C(CCNc1nc(Cl)nc2nc[nH]c12)NCCc1c[nH]c2ccccc12 | . | . | 5.7% | . | . | .
Cc1ccccc1Nc1c(-c2ccc(N3CCOCC3)cc2)nc2ccc(Br)cn12 | . | 14.6µM* | -25.3% | . | 11.6µM* | .
O=C(CCCl)N1CCN(c2nc(-c3ccccc3)cs2)CC1 | ? | 16.4µM* | ? | 19.6% | ? | ?
NC(=O)c1ccc(N2CCC(C(N)=O)CC2)c([N+](=O)[O-])c1 | 2.8% | -15.7% | 1.9% | 0.7% | 2.0% | 21.3%
COc1cccc(/C=N/Nc2ccccc2C(=O)O)c1O | ? | -1.1% | ? | -25.1% | -8.3% | ?
CC(=O)N1CCCc2cc(S(=O)(=O)N3CCC(C(=O)N4CCC5(CC4)OCCO5)CC3)ccc21 | . | . | 3.2% | . | . | .
O=C(COC(=O)c1cc2ccccc2[nH]1)NCc1ccccc1 | . | . | -10.4% | . | . | .

Bioassay records from PubChem BioAssay.
